Reference: PubChem BioAssay (Tox21)
Results filed as inconclusive are left out. A number with no mark means an inactive call. Calls follow the shape of the dose curve; as a rule, active = well fitted cell-killing curve with a large enough effect in the repeat runs; inconclusive = weak or mixed curves, or effect the other way; inactive = no such curve, though single readings can be large or run the other way.

Test: qHTS assay to identify small molecule antagonists of the progesterone receptor (PR) signaling pathway - cell viability counter screen (AID 1346798); also: nearly all actives have a fitted effect of over 50% in size
Details: PR-UAS-bla HEK293T viability, CellTiter-Glo luminescence, 16 h; series mostly up to 92.4 µM; activity change, negative = cytotoxicity: at the top concentration
Description: National Center for Advancing Translational Sciences [NCATS]
NIH Chemical Genomics Center [NCGC]
U.S. Environmental Protection Agency [EPA]
National Institutes of Environmental Health Sciences [NIEHS]
National Toxicology Program [NTP]
U.S. Food and Drug Administration [FDA]
Progesterone receptor (PR), a nuclear hormone receptor, plays an important role in development, metabolic homeostasis and reproduction. It is activated by the steroid hormone progesterone. Endocrine disrupting chemicals (EDCs) and their interactions with steroid hormone receptors like PR causes disruption of normal endocrine function. To identify the compounds that inhibit PR signaling, a PR-UAS-bla GripTite cell line i.e. PR-UAS-bla HEK293T (Invitrogen, Carlsbad, CA, USA) containing a beta-lactamase reporter gene under the control of an UAS response element was used to screen Tox21 10K compound library. The cytotoxicity of the Tox21 compound library against the PR-bla cell line was tested in parallel by measuring the cell viability using CellTiter-Glo assay in the same wells.
Tox21 Assay Protocol Summary:
PR-UAS-bla HEK293T cells were dispensed at 3,000 cells/4 uL of assay medium containing 2% charcoal stripped FBS per well into black wall/clear-bottom 1536-well plates using a Multidrop Combi (ThermoFisher Scientific, Waltham, MA) dispenser. After the assay plates were incubated at a 37C and 5% CO2 for 4 hr, 23 nL of compounds dissolved in DMSO, positive controls or DMSO only was transferred to the assay plate by a Pintool station (Kalypsys, San Diego, CA), followed by addition of 1 uL of R5020 in assay medium using a Flying Reagent Dispenser (FRD, Aurora Discovery, San Diego, CA). The plates were incubated at 37C and 5% CO2 for 16 hr. Then 1 uL of LiveBLAzer B/G FRET substrate was added using a Flying Reagent Dispenser, the plates were incubated at room temperature for 2 hours, and fluorescence intensity was measured by an Envision plate reader (PerkinElmer, Shelton, CT). For cell viability readout that measures cytotoxicity, 4 uL/well of CellTiter-Glo reagent was added into the assay plates using a FRD. After 30 min incubation at room temperature, the luminescence intensity in the plates was measured using a ViewLux (PerkinElmer) plate reader.
% is scaled to controls: 0 for no effect and ±100 for the full control effect.

Structure (SMILES) | activity change, negative = cytotoxicity
CCOC(=O)CC(CC(=O)OCC)(OC(C)=O)C(=O)OCC | -2.94%
CC(=O)OC(C)c1ccccc1 (stereo not given) | -0.287%
O=C(COCCOCCOCC(=O)Nc1c(I)cc(I)c(C(=O)O)c1I)Nc1c(I)cc(I)c(C(=O)O)c1I | 2.75% [at 42.5 µM]
Nc1cc(C(=O)O)ccc1Cl | 1.16%
Nc1ccc(S(=O)(=O)NC(=O)c2ccccc2)cc1 | -11.7% [at 42.5 µM]
F[Si-2](F)(F)(F)(F)F | -4.06%
C[CH2][Ge]([Cl])([CH2]C)[CH2]C | 6.9%
CCS(=O)(=O)CCn1c([N+](=O)[O-])cnc1C | 15% [at 42.5 µM]
C[Si]1(C)N[Si](C)(C)N[Si](C)(C)N1 | -3.51%
Cc1cccc(Nc2ccncc2S(=O)(=O)NC(=O)NC(C)C)c1 | 0.856% [at 42.5 µM]
N#CCCOCCOCCC#N | -1.33%
Nc1c(NC/C=C\COc2cc(CN3CCCCC3)ccn2)c(=O)c1=O | 4.14% [at 18.9 µM]
Cc1nc([N+](=O)[O-])cn1-c1ccc([N+](=O)[O-])cc1 | -4.96% [at 42.5 µM]
CCCCCC(=O)OCC | 6.97%
C[C@H](CCC(=O)NCC(=O)O)[C@H]1CC[C@H]2[C@@H]3[C@H](O)C[C@@H]4C[C@H](O)CC[C@]4(C)[C@H]3C[C@H](O)[C@]12C | 12%
C=CCOCC(CO)(COCC=C)COCC=C | -17.5% [at 42.5 µM]
CCCCCCCC/C=C\CCCCCCCC(=O)OC[C@@H](O)[C@H]1OC[C@H](O)[C@H]1O | 3.17%
C/C=C(\C)C(=O)OCC/C=C\CC | 5.94%
O=c1[nH]c(=O)c2[nH]c(=O)[nH]c2[nH]1 | -11.7% [at 8.39 µM]
CCC(=O)OCCC(C)CCC=C(C)C (stereo not given) | -2.53%

Structure (SMILES) | activity change, negative = cytotoxicity
CCCCCCCCCCCCCCCCCCN(C)C | 6% [at 42.5 µM]
CCCCCCCC[Si](OCC)(OCC)OCC | 17.8%
CN(C)CCCNCCC#N | -11.1%
CCCCOC(=O)C(=O)OCCCC | 19.5%
CC(Cl)COP(=O)(OCC(C)Cl)OCC(C)Cl (stereo not given) | -5.93%
O=C(O)c1c(Cl)ccc(Cl)c1Cl | -0.144%
CC(=O)OC(C(=O)c1ccccc1)c1ccccc1 (stereo not given) | 11.6%
CC(=O)N(CC(O)CO)c1c(I)c(C(=O)NCC(O)CO)c(I)c(C(=O)NCC(O)CO)c1I (stereo not given) | -1.08% [at 42.5 µM]
OC[C@@H](O)[C@H](O)[C@@H](O)[C@@H](O)CO | -15.8%
O=CO | 2.97% [at 8.39 µM]
O=c1[nH]c(=O)c2ccccc2o1 | 1.74% [at 42.5 µM]
CC(=O)/C=C/c1ccco1 | 1.19%
C=C(C)C(=O)OC | 3.42%
O=S(=O)(O)CCO | -23.3%
O=C(Nc1cccc(C2=NCCN2)c1)Nc1cccc(C2=NCCN2)c1 | 21% [at 18.9 µM]
OCCCCCCCl | -1.65%
Cc1oc(=O)oc1CN1CCN(c2cc3c(cc2F)c(=O)c(C(=O)O)c2n3C(C)S2)CC1 (stereo not given) | 2.04% [at 42.5 µM]
C=CCCCCCCCCCCC | -5.87% [at 8.39 µM]
CCCCC(CC)CNC(=O)CC(C)OC(=O)CCC(=O)O (stereo not given) | -13.7% [at 42.5 µM]
CC(C)COC(=O)CCCCC(=O)OCC(C)C | 2.92%
